# Pf Dd2 inh: inhibitors of Plasmodium falciparum Dd2 growth. Potency, µM (series often up to 28.9 µM), without a hit: at the top dose activity, negative = inhibition, usual class: inhibitors. P. falciparum Dd2 growth, SYBR Green, 72 h. actives 4.3% (n = 120,000); active means well fitted inhibition curve with a large enough effect;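 further: plate controls were DMSO vehicle for no effect and reference drug for full effect; nearly all actives have a fitted effect of over 65% in size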
#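 Infected erythrocytes (Dd2, 0.3% parasitemia, 2.5% hematocrit final) are added to compound in RPMI-1640/Albumax II medium, grown 72 h at 37C in low oxygen, then lysed with saponin/Triton-X containing SYBR Green and read by fluorescence.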
# An asterisk follows results filed as active; i = inactive; [ ] = remark or other dose. This excerpt belongs to a sample that is enriched for hits. Potency means the concentration at half of the fitted maximal effect.
SMILES,Pf Dd2 inh
O=C(O)c1cc2c(s1)CCN(C(=O)c1ccc(F)cc1)C2,19.7%
Cc1ccc2nc(-c3ccncc3)c(Nc3ccccc3C)n2c1,-22.4%
COc1ccc(-c2noc([C@@H]3C[C@H](NC(=O)COCC(=O)O)CN3C)n2)cc1,-17.7%[44.1 µM]
Cc1ccc([S+](=O)([O-])N2CCC3(CC2)Cc2ccccc2NC3=O)cc1,32.1%
Cc1nnc(SCC(=O)Nc2ccc(N(C)C)cc2)[nH]c1=O,11.2µM*
Cc1cnc(C(=O)N2CCCn3nc(CCC(=O)NC(C)C)cc3C2)cn1,1.2%
CCCOc1ccc(-c2nc3ccc(-c4ccc(OC)c(OC)c4OC)cc3o2)cc1,10µM*
O=C(Cn1nc2n(c1=O)CCCCC2)NCc1ccc(Cl)cc1,23.3%
COc1ccccc1CCC(=O)Nc1cccn2nc(C(C)C)nc12,10µM*
COc1ccc(-c2nc(C(C)C)nc3c2CN([S+](=O)([O-])c2c(C)noc2C)CC3)cc1,i
CS(=O)(=O)N1CCC(C2CCN(Cc3cccs3)C2)CC1 (stereo not drawn),12.6µM*
CC1=C[C@@H](CNC(=O)CC(C)(C)CC(=O)O)[C@H](C(C)C)C[C@H]1Cc1nc2c(C)cccc2[nH]1,-23.7%
COC(=O)[C@H](NC(=O)[C@@H]1[C@@H](NC(=O)Nc2ccc(F)cc2F)CCN1C(=O)c1cnccn1)C(C)C,5.4%
CN1[C@@H](CCC(=O)NCc2cccs2)CNC(=O)[C@@H]2[C@H]1CCN2Cc1ncc[nH]1,13.1%[44.1 µM]
CN(C)C[C@@H]1CN(Cc2ccncc2)C[C@H]1NC(=O)c1ccc(F)cc1,36.4%
Cc1ccsc1CN1CCCCCCNC(=O)CC1c1ccccc1 (stereo not drawn),12.6µM*
O=C(NCc1ccncc1)C1CN(S(=O)(=O)c2cccnc2)CC12CCCCC2 (stereo not drawn),-14.8%
COCCNC(=O)c1nc2nc(-c3ccccc3)c(Cl)cc2n1C,i
CCCNC(=O)CCc1ccnc(N2CCOCC2)c1,15.8%
CN1[C@@H](CCC(=O)N2CCOCC2)CNC(=O)[C@H]2NCC[C@H]21,-8.0%[44.1 µM]
CCc1ccc(CNC(=O)c2cc3c(s2)-c2ccccc2OC3)cc1,11.0%
O=C(O)c1ccc2c(c1)n(Cc1ccccc1)c(=O)c1ccnn12,-16.2%
CCn1cc(S(=O)(=O)N2CCC(Cc3nncn3C)C2)cn1 (stereo not drawn),14.7%
CCOc1cc(C(=O)Nc2ccc3nc(N4CCN(C)CC4)cc(C)c3c2)cc(OCC)c1OCC,3.16µM*
O=C(NC[C@H]1OC[C@@H](NC2CCCCC2)[C@@H]1O)c1ccncc1,2.7%[44.1 µM]
SMILES,Pf Dd2 inh
Cc1ccsc1C(=O)N1[C@@H]2CC[C@H]1CC(NC(=O)c1ccncc1)C2 (stereo partly drawn),22.3%
CCOC(=O)c1c(C)oc2nc(C)nc(NCCCN3CCN(c4cc(Cl)ccc4C)CC3)c12,-20.1%
CC(C)NC(=O)N1C[C@@H](Oc2cccnc2)C[C@H]1C(=O)N1CCOCC1,8.2%
CCn1cc(S(=O)(=O)N2CC(F)(F)C[C@H]2c2nc(C)no2)cn1,8.7%
COc1ccc(NC(=O)CN2C(=O)COc3ccc(C(=O)COc4ccccc4F)cc32)cc1,i
Cc1ccc(CNC(=O)CC2=C3CCCCC3N(C(C)C)C2=O)o1 (stereo not drawn),-28.0%
Cc1noc(C)c1-c1cc2cc(CO)oc2c(NCCN2CCOCC2)n1,i
CC(C)C1=NS(=O)(=O)c2cc(NC(=O)c3ccco3)ccc2N1c1ccccc1,i
CNC(=O)c1cc(S(=O)(=O)N2CCc3c(nc[nH]c3=O)C2)cs1,-3.3%
Cc1nn2c(c1-c1ccnn1C(C)C)N(C(=O)c1ccc(F)cc1)CCC2,7.5%[44.1 µM]
COc1ccc(CN2CCN(C3CCN(c4ccccc4)CC3)CC2CCO)cc1C (stereo not drawn),11.2µM*
O=C(Cc1c[nH]c2ncc(-c3cccnc3)cc12)NCc1ccccc1,5.62µM*
Cc1ccc(NCc2cccn2-c2nnc(N3CCC(C(=O)NC(C)C)CC3)s2)cc1,i
O=C1c2cnc(-c3ccoc3)nc2OCCN1Cc1ccc(F)cc1F,i
Cc1ccc(-c2nnc(Nc3ccc(C(=O)N(C)C)cc3)c3ccccc23)cc1S(=O)(=O)N(C)C,11.2µM*
Oc1cccc(Nc2cnc3ccc(-c4ccc(F)cc4)nn23)c1,i
Cc1ccsc1C(=O)N1CCC2(CC1)N(C)C(=O)CS2(=O)=O,27.7%
COc1ccccc1CCN1CCCC(CN(C)C(=O)Cn2cccnc2=O)C1 (stereo not drawn),-2.3%
O=C(NC1CC1)c1ccc2nnc(-c3ccc(C(F)(F)F)cc3)n2c1,4.1%
Cc1ccc(C(=O)N[C@H]2CO[C@H]3[C@@H]2OC[C@@H]3n2cc(CN(C)Cc3ccccc3)nn2)cc1,-21.9%
COc1ccc(-c2c(C)c3ccc(O)c(CN4CCCC4)c3oc2=O)cc1,3.16µM*
COCC(=O)NC1CCC12CCN(C(=O)C(C)C)CC2 (stereo not drawn),0.2%
CC(C)C[C@@H]1N[C@H](C(=O)NCc2ccccc2)Cc2cn(Cc3cccnc3)c3cccc1c23,-6.6%
COCCNC(=O)c1ccc(OC2CCN(S(C)(=O)=O)CC2)c(Cl)c1,-2.3%
C=CCO[C@@H]1CCN2C(=O)c3cc(-c4cccc(C(F)(F)F)c4)ccc3NC(=O)[C@H]12,-23.5%[44.1 µM]
SMILES,Pf Dd2 inh
O=c1[nH]nc2n1CCN(S(=O)(=O)c1ccc3c(c1)OCCO3)CC2,-14.1%
COc1ccc2c(c1)OCC(CNC(=O)CN1CCOCC1)C2 (stereo not drawn),-6.0%
COc1ccc(NC(=O)c2ccco2)cc1NC(=O)COc1ccc(C)cc1C,2.82µM*
COc1ccc(C)cc1NC(=O)c1ccc2c(c1)N(Cc1cccc(Cl)c1)C(=O)c1ccccc1S2=O (stereo not drawn),7.94µM*
Cc1ccc(CN2C[C@H]3CN(Cc4ccc(OC(F)(F)F)cc4)CCN3C2=O)cc1,-24.5%[44.1 µM]
CC1=C(C(=O)Nc2cccnc2)C(c2ccccc2Cl)n2nc(-c3ccccc3)nc2N1 (stereo not drawn),-6.7%
Cc1nc(CN2CCOc3cc([S+](=O)([O-])Nc4ccccc4)ccc3C2)cs1,i
Cn1cc(S(=O)(=O)N2Cc3ccccc3C[C@H]2C(=O)NC(C)(C)C)cn1,1.4%
COc1ccc(-c2noc(-c3cccn3CC(=O)NC3CCCC3)n2)cc1F,i
O=C(CC1CCCC1)N1CCC2(CC1)CC(N(Cc1ccc(F)cc1)C1CC1)CCO2 (stereo not drawn),7.94µM*
Cc1c(C(=O)N(Cc2cccc(OCC3CCOC3)c2)Cc2ccccn2)[nH]c2ccc(Cl)cc12 (stereo not drawn),-0.1%
CCOc1ccc(NC(=O)Cn2cc(C(=O)c3ccccc3)c3ccccc32)cc1,26.2%
COc1ccc(OCCn2c(C(C)Oc3ccccc3)nc3ccccc32)cc1 (stereo not drawn),-28.1%
CC(C)N[C@H]1C[C@@H](Cc2cc(CCO)on2)C1(C)C,-8.7%[44.1 µM]
CCOc1ccc(CC(=O)N2C[C@@H](CO)[C@H](c3nc(C)no3)C2)cc1,-8.1%
COc1ccc(-c2cc(C[C@H]3CNCC[C@H]3CC(=O)NCc3ccccc3OC)no2)cc1,10µM*
CC(=O)N1CC2(CCCN(Cc3ccc(Cl)cc3)C2)Cc2ccccc21 (stereo not drawn),-14.1%
O=C(NCC(F)(F)F)c1ccc2c(c1)C1(CCN(CC3CC3)C1)CN2Cc1ccccc1 (stereo not drawn),i
COc1ccc(-c2noc(CN3CCCCC3c3cccc(F)c3)n2)c(OC)c1OC (stereo not drawn),-18.6%
CN(C(=O)c1c(F)cccc1Cl)C1CCc2nn(C)c(=O)n2CC1 (stereo not drawn),32.9%
CC(=O)Nc1ccc(CN2CCn3c(nnc3-c3cccnc3)C2)cc1,i
C[C@@H]1C(=O)O[C@H]2[C@H]1CC[C@@]1(C)Cc3sc(NC(=O)NC4CCCCC4)nc3[C@@H](C)[C@H]21,11.2µM*
